Data published in PubChem BioAssay AID1159580 (chemical genetic matrix, 2015).
Where “and” joins values, the source holds several entries; their conditions need not be identical. Equal entries are not always repeated. Among all 5,500 compounds or so, about 2,000 (36%) were called active. Not shown: some 18% with an inconclusive outcome. Rule as the data show it: active = normalized growth mostly below about 0.91 (no sharp cut-off); inconclusive = no clear call, values can overlap the other calls; inactive = mostly above about 0.92. Some of the results follow.

Test: chemical genetic growth profiling, strain panel (AID 1159580);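 also: tested at 20 µM; growth read once vehicle control cultures reached saturation at 30 °C; 1 = growth at the plate median or of vehicle wells; lower values mean less growth of the strain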
Conditions: S. cerevisiae deletion strains, growth OD

Measured: normalized growth

N#Cc1ccc2c(c1)N(CCCN1CCC(O)CC1)c1ccccc1S2
active: locus YDR392W, strain spt3, stronger effect = lower value 0.72
inactive: locus YAL013W, strain DEP1, stronger effect = lower value 1 | locus YAL021C, strain ccr4, stronger effect = lower value 1.01 | locus YAL026C, strain drs2, stronger effect = lower value 0.99 | locus YAL030W, strain snc1, stronger effect = lower value 0.999 | locus YBL061C, strain skt5, stronger effect = lower value 0.984 | locus YBR009C, strain hhf1, stronger effect = lower value 0.953 | locus YBR021W, strain FUR4, stronger effect = lower value 1 | locus YBR023C, strain chs3, stronger effect = lower value 0.982 | locus YBR171W, strain sec66, stronger effect = lower value 1 | locus YBR229C, strain ROT2, stronger effect = lower value 1.02 | locus YBR231C, strain swc5, stronger effect = lower value 0.994 | locus YBR279W, strain paf1, stronger effect = lower value 0.987 | locus YCL011C, strain gbp2, stronger effect = lower value 0.989 | locus YCL016C, strain dcc1, stronger effect = lower value 0.987 | locus YCL029C, strain bik1, stronger effect = lower value 1.03 | locus YCL061C, strain MRC1, stronger effect = lower value 0.992 | locus YCL069W, strain vba3, stronger effect = lower value 0.993 | locus YCR088W, strain abp1, stronger effect = lower value 0.996 | locus YDL005C, strain med2, stronger effect = lower value 0.991 | locus YDL035C, strain GPR1, stronger effect = lower value 1.01 | locus YDL040C, strain nat1, stronger effect = lower value 0.975 | locus YDL074C, strain BRE1, stronger effect = lower value 1 | locus YDL101C, strain DUN1, stronger effect = lower value 1 | locus YDL134C, strain PPH21, stronger effect = lower value 1.01 | locus YDL185W, strain tfp1, stronger effect = lower value 1.03 | locus YDL192W, strain arf1, stronger effect = lower value 1.03 | locus YDR001C, strain nth1, stronger effect = lower value 0.992 | locus YDR069C, strain doa4, stronger effect = lower value 0.995 | locus YDR101C, strain arx1, stronger effect = lower value 1.01 | locus YDR137W, strain rgp1, stronger effect = lower value 1.02 | locus YDR150W, strain NUM1, stronger effect = lower value 0.999 | locus YDR159W, strain sac3, stronger effect = lower value 0.979 | locus YDR162C, strain NBP2, stronger effect = lower value 1.02 | locus YDR195W, strain ref2 1 | locus YDR297W, strain sur2, stronger effect = lower value 0.99 | locus YDR318W, strain mcm21, stronger effect = lower value 1.02 | locus YDR334W, strain swr1, stronger effect = lower value 0.996 | locus YDR335W, strain msn5, stronger effect = lower value 0.996 | locus YDR388W, stronger effect = lower value 1.03 | locus YDR502C, strain sam2, stronger effect = lower value 1.01 | locus YEL003W, strain gim4, stronger effect = lower value 1 | locus YEL037C, strain rad23, stronger effect = lower value 0.996 | locus YEL061C, strain CIN8 (second series), stronger effect = lower value 0.994 | locus YEL061C, strain CIN8, stronger effect = lower value 1 | locus YER015W, strain faa2, stronger effect = lower value 1 | locus YER016W, strain bim1, stronger effect = lower value 0.996 | locus YER110C, stronger effect = lower value 1.02 | locus YER111C, strain swi4, stronger effect = lower value 0.984 | locus YER155C, strain BEM2 (second series), stronger effect = lower value 0.912 | locus YER155C, strain BEM2, stronger effect = lower value 1 | locus YER167W, strain BCK2, stronger effect = lower value 1.01 | locus YFR010W, strain ubp6, stronger effect = lower value 0.999 | locus YGL078C, strain dbp3, stronger effect = lower value 1.01 | locus YGL086W, strain mad1, stronger effect = lower value 1.02 | locus YGL167C, strain pmr1, stronger effect = lower value 0.995 | locus YGL173C, strain kem1, stronger effect = lower value 0.991 | locus YGL227W, strain vid30, stronger effect = lower value 0.996 | locus YGL240W, strain doc1, stronger effect = lower value 0.97 | locus YGL248W, strain PDE1, stronger effect = lower value 1.01 | locus YGL253W, strain hxk2, stronger effect = lower value 0.991 | locus YGR078C, strain PAC10, stronger effect = lower value 0.998 | locus YGR135W, strain pre9, stronger effect = lower value 1.01 | locus YGR229C, strain SMI1, stronger effect = lower value 1 | locus YGR252W, strain gcn5, stronger effect = lower value 1.01 | locus YHR013C, strain ard1, stronger effect = lower value 0.897 | locus YHR027C, strain rpn1, stronger effect = lower value 0.997 | locus YHR030C, strain SLT2, stronger effect = lower value 1.01 and 1.03 | locus YHR079C, strain IRE1 (second series), stronger effect = lower value 1.02 | locus YHR079C, strain IRE1, stronger effect = lower value 1.04 | locus YHR094C, strain hxt1, stronger effect = lower value 1.02 | locus YHR129C, strain ARP1, stronger effect = lower value 1 | locus YHR142W, strain chs7, stronger effect = lower value 0.997 | locus YHR200W, strain rpn10, stronger effect = lower value 1.02 | locus YIL066C, strain RNR3, stronger effect = lower value 1.01 | locus YIL073C, strain SPO22, stronger effect = lower value 1.03 | locus YIL125W, strain kgd1, stronger effect = lower value 1.03 | locus YIR030C, strain dcg1, stronger effect = lower value 1.03 | locus YJL092W, strain hpr5, stronger effect = lower value 1 | locus YJL095W, strain BCK1 (second series), stronger effect = lower value 0.988 | locus YJL095W, strain BCK1, stronger effect = lower value 0.983 and 1.04 | locus YJL115W, strain asf1, stronger effect = lower value 0.994 | locus YJL129C, strain trk1, stronger effect = lower value 0.994 | locus YJL134W, strain LCB3, stronger effect = lower value 1 | locus YJL154C, strain vps35, stronger effect = lower value 0.987 | locus YJL164C, strain tpk1, stronger effect = lower value 0.992 | locus YJL166W, strain qcr8, stronger effect = lower value 0.997 | locus YJL168C, strain set2, stronger effect = lower value 1.02 | locus YJL187C, strain SWE1 (second series), stronger effect = lower value 1.01 | locus YJL187C, strain SWE1, stronger effect = lower value 0.998 | locus YJR043C, strain POL32, stronger effect = lower value 1.01 | locus YJR066W, strain TOR1, stronger effect = lower value 0.955
